Screening results (PubChem BioAssay)
This is one part of a sample in which hits are shown more often than they occur.
PRC2 inh – EZH2/PRC2 methyltransferase inhibitors, primary screen, biochemical, DELFIA time-resolved fluorescence, single point | Histone-lysine N-methyltransferase EZH2 (Homo sapiens), Q15910 | PRC2 H3K27 methylation, DELFIA TRF, 1 h | inhibition, % at 12.5 µM | 57,000 tested, 0.35% active | AID 651548, 2012;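 active = mean inhibition of replicates at least 50% and every single replicate also reaching 50%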;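 also: dimethyl H3K27 on biotinylated H3 21-44 peptide detected by antibody; plate controls were median neutral control wells for no effect and median positive control wells for full effect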
Target sequence (Q15910 whole entry, looked up): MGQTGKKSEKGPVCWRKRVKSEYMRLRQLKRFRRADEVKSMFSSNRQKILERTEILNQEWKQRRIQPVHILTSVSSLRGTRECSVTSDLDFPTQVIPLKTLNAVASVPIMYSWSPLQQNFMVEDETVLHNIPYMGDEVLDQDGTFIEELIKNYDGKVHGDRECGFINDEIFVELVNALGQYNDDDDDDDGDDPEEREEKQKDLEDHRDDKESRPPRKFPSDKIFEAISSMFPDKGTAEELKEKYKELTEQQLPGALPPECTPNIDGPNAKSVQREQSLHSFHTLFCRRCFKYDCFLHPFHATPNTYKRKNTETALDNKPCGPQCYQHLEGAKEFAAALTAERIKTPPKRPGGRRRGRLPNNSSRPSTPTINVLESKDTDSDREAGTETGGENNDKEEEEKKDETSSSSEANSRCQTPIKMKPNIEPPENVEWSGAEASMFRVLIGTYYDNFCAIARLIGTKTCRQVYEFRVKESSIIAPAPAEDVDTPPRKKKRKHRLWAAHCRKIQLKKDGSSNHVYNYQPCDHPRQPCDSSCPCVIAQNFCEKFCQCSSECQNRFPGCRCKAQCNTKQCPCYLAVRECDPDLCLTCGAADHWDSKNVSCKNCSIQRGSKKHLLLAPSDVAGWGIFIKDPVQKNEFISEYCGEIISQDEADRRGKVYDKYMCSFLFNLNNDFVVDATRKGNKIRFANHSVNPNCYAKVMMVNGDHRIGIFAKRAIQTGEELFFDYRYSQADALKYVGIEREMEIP
An asterisk follows results filed as active.

SMILES	PRC2 inh
COC(=O)C1=COC(OC2OC(CO)C(O)C(O)C2O)C2C1C=CC2(O)CO (stereo not drawn)	99*
CCOC(=O)c1c(NC(=O)Cn2nnc(-c3ccccc3)n2)sc2c1CCCC2	13
COc1cc(/C=C/C=N/NC(=O)CCCCCCC(=O)Nc2ccccc2O)ccc1O	8
Cc1cc(C(=O)CSc2nnc3ccccn23)c(C)n1-c1cc(Cl)ccc1Cl	-13
COc1ccc(/C=N/NC(=O)CCCCCCC(=O)NO)cc1OC	-16
C[C@@H]1O[C@@H](OCC2OC(OC3C(OC4C(Oc5c(-c6ccc(O)c(O)c6)oc6cc(O)cc(O)c6c5=O)OC(CO)C(O)C4O)OC(CO)C(O)C3O)C(O)C(O)C2O)[C@H](O)[C@H](O)[C@H]1O (stereo partly drawn)	6
O=C(NCc1ccco1)c1ccc(NC(=O)c2cccs2)cc1	-3
CC(C)=CCc1cc(O[C@@H]2O[C@H](CO)[C@@H](O)[C@H](O)[C@H]2O)cc(CC=C(C)C)c1C(O)C(=O)O (stereo partly drawn)	99*
CCN(CC(=O)Nc1cccc([N+](=O)[O-])c1)S(=O)(=O)c1ccc(C)cc1	3
O=C(NO)c1ccc(C(=O)N/N=C/c2cc(Br)cs2)cc1	21
C=C(C)Cn1c(SCc2nc3ccccc3[nH]2)nc2sc3c(c2c1=O)CCC3	-1
C=CCNC(=O)[C@@H]1[C@H]2C(=O)O[C@H](c3ccccc3)[C@H](c3ccccc3)N2[C@H](c2ccccc2OCCO)[C@@]12C(=O)Nc1ccc(C#Cc3ccc(OC)cc3)cc12	-11
COc1cc(O)c(OC)c2c1C(=O)CC(c1ccccc1)O2 (stereo not drawn)	77*
CCn1c(SCC(=O)Nc2ccc(Cl)cc2Cl)nnc1-c1cccc(Cl)c1	6
COc1cccc2c1C(=O)CC(c1ccccc1)O2 (stereo not drawn)	-11
Fc1ccccc1CSc1nnc(-c2cnccn2)n1Cc1ccco1	2
N#Cc1c(-c2ccco2)nc(SCC(=O)Nc2ccc(I)cc2)[nH]c1=O	54*
COc1ccc(-c2coc3cc(O[C@@H]4O[C@H](CO)[C@@H](O)[C@H](O)[C@H]4O)cc(O)c3c2=O)cc1	-18
CCOc1ccc(NC(=S)Nc2sc3c(c2C(=O)OC)CCC3)c([N+](=O)[O-])c1	39
Cc1cc2oc(=O)cc(CN(C)Cc3ccccc3)c2cc1C(C)C	50*
CC[C@H]1C(=O)CC2C3CCC4C[C@@H](O)[C@]5(O)C[C@]4(CO5)C3CC[C@@]21C (stereo partly drawn)	-16
Nc1cc(=O)[nH]c(S/C=C/c2ccccc2)n1	6
[N-]=[N+]=Nc1cccc(C(=O)N2CCN(c3ccccc3)CC2)c1	18
COc1cc([C@H]2OC[C@H]3[C@@H]2CO[C@H]3c2ccc(OC)c(OC)c2)ccc1O	9
CC(=O)c1ccc(NC(=O)c2ccc(CSc3nc4ccc([N+](=O)[O-])cc4s3)cc2)cc1	16
SMILES	PRC2 inh
COC(=O)C1=COC(O[C@@H]2O[C@H](CO)[C@@H](O)[C@H](O)[C@H]2O)[C@@H]2[C@@H](C)[C@@H](OC(=O)/C=C/c3ccc(O)c(O)c3)[C@@H](O)[C@H]12 (stereo partly drawn)	4
CCOC(=O)c1c(NC(=O)Cn2cnc3ccccc3c2=O)sc2c1CCCC2	9
Cc1ccc(C2=CC(c3ccccc3)SC(N)=N2)cc1 (stereo not drawn)	1
COc1ccc(-c2nc(SCC(=O)Nc3cccc(C(F)(F)F)c3)n[nH]2)cc1	19
C[C@H](CO)N1C[C@H](C)[C@@H](CN(C)Cc2ccc(-c3ccccc3)cc2)Oc2ccc(NS(=O)(=O)c3cccs3)cc2C1=O	38
COc1c(O[C@@H]2O[C@H](C(=O)O)[C@@H](O)[C@H](O)[C@H]2O)cc2oc(-c3ccc(O)cc3)cc(=O)c2c1O	48
Cn1nnnc1SCC(=O)Nc1ccc(F)c(F)c1	-5
O=C(CCN1C(=O)C2C3c4ccccc4C(c4ccccc43)C2C1=O)Oc1cccc2cccnc12 (stereo not drawn)	1
C[C@@H]1O[C@@H](OC[C@H]2O[C@@H](OCCc3ccccc3)[C@H](O)[C@@H](O)[C@@H]2O)[C@H](O)[C@H](O)[C@H]1O	52*
O=C(O)Cc1cccc(OCCCN(Cc2cccc(C(F)(F)F)c2Cl)CC(c2ccccc2)c2ccccc2)c1	85*
O=C(NO)c1cccc(C(=O)N/N=C/c2ccc3ccccc3c2)c1	6
COc1ccc(-c2nc(SCC(=O)Nc3ccc(Cl)cc3)[nH]c(=O)c2C#N)cc1	29
COCc1cc(C)n(CC(=O)Nc2cc(Cl)ccc2OC)c(=O)c1C#N	15
COc1ccc(NC(=C(C#N)C#N)C(F)(F)C(F)(F)F)cc1	-15
O=C(CCCCCC(=O)N/N=C/c1nccs1)NO	0
C[C@@H]1O[C@@H](O[C@H]2[C@H](Oc3cc(O)c4c(c3)O[C@H](c3ccc(O)c(O)c3)CC4=O)O[C@H](CO)[C@@H](O)[C@@H]2O)[C@H](O)[C@H](O)[C@H]1O	4
C[C@@H]1CN([C@H](C)CO)C(=O)c2cc(NS(=O)(=O)c3cccs3)ccc2O[C@@H]1CN(C)Cc1ccc(-c2ccccc2)cc1	54*
C[C@H]1CN([C@@H](C)CO)S(=O)(=O)c2ccc(/C=C/c3ccccc3)cc2O[C@@H]1CN(C)Cc1ccc(C(=O)O)cc1	53*
O=C(CNS(=O)(=O)c1ccccc1)Nc1ccc(Cl)c(C(F)(F)F)c1	0
Clc1ccc(SCc2csc(-c3ccsc3)n2)cc1	63*
CCCCC/C=C\C/C=C\C/C=C\C/C=C\CCCCCC(=O)O	12
CN1c2ccccc2Oc2nnc(N3CCN(c4ccccc4)CC3)cc21	-5
C[C@H](CO)N1C[C@H](C)[C@H](CN(C)Cc2ccccc2)Oc2cc(C3=CCCCC3)ccc2S1(=O)=O	22
CN1CCN(NC(=O)CN2C(=O)S/C(=C/c3ccc(Cl)cc3)C2=O)CC1	-6
Cc1cc(C)c(NC(=O)CN(c2ccc(Cl)cc2C)S(C)(=O)=O)c(C)c1	-11
SMILES	PRC2 inh
C[C@H](CO)N1C[C@H](C)[C@H](CN(C)Cc2cccc(F)c2)Oc2cc(C#CC3CC3)ccc2S1(=O)=O	84*
CCCc1cc(=O)oc2cc(OCc3cc(C(=O)O)oc3C)ccc12	-8
CC(C)CC#Cc1ccc2c(c1)O[C@@H](CN(C)Cc1ccccc1)[C@@H](C)CN([C@H](C)CO)S2(=O)=O	31
CCn1c(SCC(=O)Nc2ccc(Cl)cc2Cl)nnc1-c1cccc(C)c1	7
O=C(NO)c1cccc(C(=O)N/N=C/c2ccc(O)c(F)c2)c1	7
CC(C)(C)[S@](=O)N1Cc2cc(C(=O)NCCc3ccncc3)nc(-c3cccc(-c4cccc(C#N)c4)c3)c2[C@@H]1CCO	-7
O=C(O)CCCCCCC(=O)N/N=C/c1cccc2ccccc12	22
O=C(NO)c1cccc(C(=O)N/N=C/c2ccc(O)c(O)c2)c1	94*
O=C(CCCCC(=O)N/N=C/c1ccncc1Br)NO	6
Cc1ccc(-c2nc3ccccc3s2)cc1NC(=O)COc1ccc(Br)cc1	2
COc1cc2c(c(O)c1OC)C(=O)CC(c1ccc(O)cc1)O2 (stereo not drawn)	11
